# Screening results (PubChem BioAssay)
# Lamin A splicing = LMNA splicing modulation; Potency, µM (series often up to 46.1 µM), for inactives: at the top dose ratio change, negative = inhibition, hits mostly inhibitors; HeLa LMNA splicing GFP/RFP minigene ratio, 48 h; actives 0.01% (n = 200,000); active means well fitted inhibition curve with a large enough effect in the signal ratio, with a control signal flat, not every such curve was filed as active; inconclusive means small, poorly fitted or top-dose-only effect, or effect the other way, or a change in a side signal; the % refers to the signal ratio; further: potency means the concentration at half of the fitted maximal effect; on the % scale 0 is the no-effect control and ±100 the full control effect
#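 S3 HeLa stable clones carrying a lamin A-EGFP splicing minigene plus DsRed2 were seeded at 600 cells/well in Opti-MEM with 2% FBS, pin-dosed and incubated 48 h at 37°C. Acumen cytometry (488 nm) gave the GFP/RFP total-intensity ratio.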
# NPSR antag = neuropeptide S receptor (human) antagonism, cAMP; CHO-NPSR cells, cAMP TR-FRET, antagonist mode; Potency, µM (top dose mostly 38.3 µM), for inactives: at the highest dose activity change, negative = inhibition, actives largely listed as inhibitors; actives 1% (n = 220,000); further: potency means the concentration at half of the fitted maximal effect; on the % scale 0 is the no-effect control and ±100 the full control effect; nearly all actives have a fitted effect of over 50% in size
# HTT ATP protect = cytoprotection in Huntington HTT-Q103 PC12 cell model; AID 1471; actives 0.14% (n = 230,000); PC12 HTT-Q103 induced, cytoprotection, ATP luminescence, 40 h; Potency, µM (highest dose often 56.4 µM), without a hit: cytoprotection (ATP increase), hits mostly activators; further: potency means the concentration at half of the fitted maximal effect; % of control where 0% means no effect; nearly all actives have a fitted effect of over 45% in size
#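 ATP quantification (ATPlite) reports survival of PC12 cells in which tebufenozide, 100 nM final, switches on Htt exon 1 with 103 glutamines linked to GFP; compounds are titrated.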
# HttQ103 aggreg = mutant huntingtin aggregation inhibition; Potency, µM (highest dose often 46.1 µM), for inactives: at the highest dose activity change, negative = inhibition, hits mostly inhibitors; PC12 HttQ103-GFP aggregates, Acumen cytometry, 40 h; actives 1.1% (n = 220,000); further: potency means the concentration at half of the fitted maximal effect; on the % scale 0 is the no-effect control and ±100 the full control effect; nearly all actives have a fitted effect of over 60% in size
#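 Compounds (qHTS titration) were added to PC12 cells expressing an ecdysone-driven HTT exon 1 Q103–GFP fusion after induction with 100 nM tebufenozide. Aggregate formation was measured as GFP objects in cell lysates.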
# CBFb-RUNX1 inh = CBF-beta/RUNX1 interaction disruption; Q01196+Q13951; AlphaScreen CBFb-His/RUNX1-biotin binding, biochemical; Potency, µM (highest dose often 59.8 µM), for inactives: top-dose activity, negative = inhibition, usual class: inhibitors; 230,000 tested, under 10 active; further: % of control where 0% means no effect
# Target sequence (Q01196 whole entry, looked up): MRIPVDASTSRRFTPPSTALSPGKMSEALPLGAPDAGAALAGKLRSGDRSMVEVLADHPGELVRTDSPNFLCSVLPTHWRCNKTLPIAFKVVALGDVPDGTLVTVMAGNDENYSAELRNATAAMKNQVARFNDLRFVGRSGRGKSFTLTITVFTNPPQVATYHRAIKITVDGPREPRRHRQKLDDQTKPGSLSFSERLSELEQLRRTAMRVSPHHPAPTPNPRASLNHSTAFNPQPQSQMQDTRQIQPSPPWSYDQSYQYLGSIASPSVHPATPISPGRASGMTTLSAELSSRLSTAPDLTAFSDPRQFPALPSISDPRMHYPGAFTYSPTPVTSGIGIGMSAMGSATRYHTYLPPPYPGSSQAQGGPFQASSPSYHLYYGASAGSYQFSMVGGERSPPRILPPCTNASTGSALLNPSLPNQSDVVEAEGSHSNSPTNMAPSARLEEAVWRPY
# Target sequence (Q13951 whole entry, looked up): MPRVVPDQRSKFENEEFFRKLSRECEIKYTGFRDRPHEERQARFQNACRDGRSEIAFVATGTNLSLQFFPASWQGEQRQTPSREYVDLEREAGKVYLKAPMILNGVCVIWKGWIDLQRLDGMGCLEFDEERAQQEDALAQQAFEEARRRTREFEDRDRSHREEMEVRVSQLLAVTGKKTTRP
#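 Read-out: AlphaScreen. Format: His-CBF-beta with biotinylated RUNX1 (30 nM each) preincubated 20 min, compound 15 min, Ni-chelate plus streptavidin beads 90 min; room temperature throughout.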
# MBNL1 CUG block = MBNL1-poly(CUG) RNA binding inhibition | Q9NR56 | TR-FRET MBNL1-His/biotin-(CUG)12 binding, 665/545 ratio | Potency, µM (highest dose often 57.5 µM), for the others: at the top dose activity change, negative = inhibition, actives largely listed as inhibitors | actives 0.036% (n = 280,000) | AID 2675; active means well fitted inhibition curve with a large enough effect in the signal ratio, with a control signal flat, not every such curve was filed as active; inconclusive means small, poorly fitted or top-dose-only effect, or effect the other way, or a change in a side signal; inactive means no such curve, though single readings can be large or run the other way; the % refers to the signal ratio; further: potency means the concentration at half of the fitted maximal effect; on the % scale 0 is the no-effect control and ±100 the full control effect
#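 Inhibition of protein-RNA binding appears as loss of TR-FRET between terbium anti-His antibody on MBNL1-His and streptavidin-XL665 on biotin-(CUG)12. Activity is normalized to buffer-only and uninhibited-complex controls.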
# Numbers without * were called inactive; ? = inconclusive; . = not tested or not shown; [ ] = another dose, or the depositor's remark. The list is not random: actives were taken first. Their share in the collection is about 1.1%. Unless noted, the call rests on the fitted dose curve; in most records, active means well fitted curve in the direction sought with a large enough effect; inconclusive means small, poorly fitted or top-dose-only effect, or another doubt; inactive means no such curve, though single readings can be large; an effect the other way counts as inactive or inconclusive.
SMILES,Lamin A splicing,NPSR antag,HTT ATP protect,HttQ103 aggreg,CBFb-RUNX1 inh,MBNL1 CUG block
CCCCc1nc2c(c3c1C[C@H](C)OC3)CN(C(=O)Nc1cccc(C#N)c1)CC2,?,.,-14.4%[10 µM],.,7.1%[13.1 µM],.
CC(C)C1Cc2c(sc3[nH]c(=S)n(Cc4ccccc4)c(=O)c23)CO1 (configuration not stated),-28.8%,10µM*,-53.9%,?,2.8%,4.5%
O=[N+]([O-])c1cc(Cl)c(O)c2ncccc12,?,-39.6%,-164.6%,7.94µM*,.,-2.1%
C[n+]1ccc(/C=C/c2ccccc2O)c2ccccc21,6.6%[46 µM],12.6µM*,-29.4%,?,-4.0%,?
O=C(Cc1ccc(Cl)cc1)NN1C(=O)c2ccccc2C1=O,-6.1%,8.2%,-11.8%[0.074 µM],7.9%,3.0%,4.7%
COc1ccc(CCNCc2csc3nc4ccccc4n23)cc1OC,?,11.1%[46.1 µM],-17.7%,7.08µM*,-1.8%,0.8%
O=C(Nc1nnc(-c2ccco2)o1)c1ccc([N+](=O)[O-])s1,.,-11.5%,-173.3%,11.2µM*,-15.3%,?
CCOC(=O)c1c(C)sc(-c2c(-c3ccc(OC)c(F)c3)[nH]c3c2c(=O)[nH]c(=O)n3C)c1O,-5.8%[46 µM],.,.,.,.,.
CCCCN(CC)c1nc(C)nc2c1c(C)c(C)n2-c1c(C)cc(C)cc1C,.,.,.,.,14.2%,.
Cn1c(-[n+]2c(-c3ccccc3)cc(-c3ccccc3)cc2-c2ccccc2)nc2c([N+](=O)[O-])cccc21,?,7.94µM*,.,?,2.5%,?
O=S1(=O)c2ccccc2N(Cc2ccc(Cl)cc2F)c2ccccc21,6.0%[46 µM],.,.,.,.,.
O=C(CN1CCN(Cc2ccccc2)C1=O)NCc1ccc(Cl)cc1,3.6%,-7.6%[46.1 µM],?,-0.9%,5.3%,-2.8%
COC(=O)c1cc(OC)c(OC)cc1NC(=O)CN1CCCCC1,-1.5%,-1.7%[46.1 µM],-0.2%[0.074 µM],0.631µM*,1.6%,-10.6%
CC(C)=NOc1cc(NC(=O)CCl)cc([N+](=O)[O-])c1,?,-31.0%,.,3.16µM*,-1.9%,30.7%[11.5 µM]
O=S(=O)(N1CCCCC1)N1CCN(CC(O)COc2ccc3cc(Br)ccc3c2)CC1 (configuration not stated),-21.8%,?,-13.2%,-21.1%,7.0%,1.7%
Cc1cc(C)c2nc(C(F)(F)F)c(C#N)c(N)c2c1,?,14.1%[46.1 µM],37.0%[10 µM],5.62µM*,-4.7%,17.0%
CN(C)/[N+]([O-])=N/Oc1cc(ON=[N+]([O-])N2CCN(c3ncccn3)CC2)c([N+](=O)[O-])cc1[N+](=O)[O-],.,.,.,.,2.0%,.
COc1cc2ncnc(NCc3ccccc3)c2cc1OC,?,2.8%[46.1 µM],7.8%[10 µM],?,2.2%,-19.0%
COc1cc(/C=N/Nc2nc(Nc3ccccc3)nc(-n3nc(C)cc3C)n2)cc(OC)c1OC,?,-24.2%,-9.9%[10 µM],?,-6.4%,.
C/C(=N\N1C(=O)c2ccccc2NC1c1ccco1)c1ccccc1O (configuration not stated),?,-38.2%,-183.9%,7.08µM*,-2.1%,0.7%
COC(=O)C1=C(C(=O)OC)[C@@H]2N(C)c3ccc(OC)cc3[C@@]23C[C@@H](C(=O)OC)N(C(C)=O)C3=N1,-19.6%[9.22 µM],.,.,.,0.2%[13.1 µM],.
COc1cccc(-c2nc(NC(C)(C)C)c3ccccc3n2)c1O,?,?,-31.1%,35.5µM*,0.2%,8.8%
COc1ccc(N2C(=O)[C@@H]3[C@H](C2=O)[C@H](C(C)=O)N2c4ccccc4C=C[C@@H]32)cc1,.,4.5%,-18.5%[10 µM],-12.2%[9.22 µM],-11.6%,19.2%
Cc1ccc(NS(=O)(=O)c2ccc(Cl)c(C(=O)Nc3ccccc3-c3nc4ccccc4[nH]3)c2)cc1C,?,-31.4%,-27.3%[10 µM],11.2µM*,-9.5%,-0.5%
Cn1nnnc1SCCNCc1cc(Cl)ccc1OCc1ccccc1,?,7.9%,16.5%[10 µM],25.1µM*,?,-11.4%
SMILES,Lamin A splicing,NPSR antag,HTT ATP protect,HttQ103 aggreg,CBFb-RUNX1 inh,MBNL1 CUG block
COc1ccccc1/C=C/C(=O)Oc1cccc2cccnc12,?,-19.6%,6.7%,-2.9%,7.6%,7.2%
CC1(C)Cc2c(c(=S)nc(-c3ccccc3)n2CCO)CO1,23.7%,2.3%[46.1 µM],20µM*,-26.3%,-2.0%,-1.8%
CN1CCN(c2nnc(-c3cccs3)c3ccccc23)CC1,-10.2%[46 µM],-4.0%,-39.7%,7.6%,-8.6%,?
Cc1ccc2cccc(OC(=O)/C=C\c3ccccc3)c2n1,4.9%[46 µM],3.3%,3.16µM*,9.6%[9.22 µM],7.3%,-2.7%
CCN(CC)S(=O)(=O)c1ccc(Oc2ccc(S(=O)(=O)N(CC)CC)cc2)cc1,?,-4.3%[46.1 µM],-19.0%,2.82µM*,18.7%,1.1%
O=C1OC2(c3ccc(O)cc3Oc3cc(O)ccc32)c2ccccc21,.,.,-45.4%,.,5.3%,.
CC(=O)O[C@]1(C(C)=O)CC[C@H]2C3C=C(Cl)C4=CC(=O)[C@@H]5C[C@H]5[C@]4(C)C3CC[C@@]21C (some centres not stated),?,12.6µM*,.,.,9.6%,.
COC(=O)c1ccccc1S(=O)(=O)N(Cc1cc2ccc(OC)cc2[nH]c1=O)CC1CCCO1 (configuration not stated),2.6%,-12.4%[46.1 µM],-3.6%[10 µM],3.55µM*,4.6%,-5.6%
COc1ccccc1NS(=O)(=O)c1cc([N+](=O)[O-])ccc1N/N=C/c1c(C)[nH]c2ccccc12,6.9%,-24.8%[46.1 µM],-5.9%,7.0%,-11.8%,23.2%
COC(=O)c1ccc2nc(Nc3nc4c(F)cc(F)cc4s3)sc2c1,?,-27.3%,.,6.31µM*,-4.7%,.
CC(C)[C@]1(Cl)CC[C@@H]2[C@]3(C)CCC[C@@](C)(C(=O)O)[C@H]3C[C@H](Cl)[C@@]2(Cl)[C@H]1Cl,.,.,-2.9%[10 µM],.,.,.
Cc1ccc(Oc2ccc(NC(=O)c3ccco3)cc2)cc1,?,-10.7%[7.67 µM],-25.1%,22.4µM*,5.4%,-17.0%
OC1OC[C@H](O)[C@H](O)[C@H]1O (some centres not stated),.,.,.,.,8.7%,.
O=C(NC1CCCC1)c1cc(COc2ccc3ncccc3c2)on1,.,-9.5%,?,-5.2%[9.22 µM],-0.4%,8.1%
O=C(NCCc1cn2ccccc2n1)c1cc(COc2ccc3ncccc3c2)on1,.,49.1%,-80.6%,11.2µM*,1.8%,8.3%
OCCN1CCN(C(c2cccs2)c2ccc3cccnc3c2O)CC1 (configuration not stated),-7.7%,10µM*,-18.3%[0.074 µM],31.8%,-29.3%,6.7%
Cc1ccc(Nc2cc(C)nn2-c2nc(C)cc(=O)[nH]2)cc1,-3.4%,?,6.1%[10 µM],?,?,-5.0%
O=C(O)CCCSc1ccccc1,.,.,-6.3%[10 µM],.,.,.
CCCCC1=CC2=C(c3ccco3)C(=O)C(C)(OC(=O)c3cccs3)C(=O)C2=CO1 (configuration not stated),.,.,-15.9%,.,-24.0%,.
O=[N+]([O-])/C=C/c1cn(Cc2ccccc2)c2ccccc12,121.3%,10µM*,-72.1%,?,-1.4%,-3.4%
